Tests used:
Conditions in all cases: concentration: 1 μM, replicates: in singlicate; n = 1
TNIK = test system: TNIK
TNK1 = test system: TNK1
TNK2 = test system: TNK2
TNNI3K = test system: TNNI3K
TRKA = test system: T1, TRKA
T1 construct: gene NTRK1

TRKB = test system: TRKB
TRKC = test system: T2, TRKC
T2 construct: gene NTRK3

TRPM6 = test system: TRPM6
TSSK1B = test system: TSSK1B
TSSK3 = test system: TSSK3
TTK = test system: TTK
TXK = test system: TXK
[1] = test system: TYK2(JH1domain-catalytic)
[2] = test system: TYK2(JH2domain-pseudokinase)
TYRO3 = test system: TYRO3
ULK1 = test system: ULK1
ULK2 = test system: ULK2
ULK3 = test system: ULK3
VEGFR2 = test system: T3, VEGFR2
T3 construct: gene KDR

VPS34 = test system: T4, VPS34
T4 construct: gene PIK3C3
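Further: KINOMEscan kinase panel screen.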

| SMILES | %Inh (TNIK) | %Inh (TNK1) | %Inh (TNK2) | %Inh (TNNI3K) | %Inh (TRKA) | %Inh (TRKB) | %Inh (TRKC) | %Inh (TRPM6) | %Inh (TSSK1B) | %Inh (TSSK3) | %Inh (TTK) | %Inh (TXK) | %Inh [1] | %Inh [2] | %Inh (TYRO3) | %Inh (ULK1) | %Inh (ULK2) | %Inh (ULK3) | %Inh (VEGFR2) | %Inh (VPS34) |
| --- | --- | --- | --- | --- | --- | --- | --- | --- | --- | --- | --- | --- | --- | --- | --- | --- | --- | --- | --- | --- |
| COc1cccc(-c2cc(-c3c[nH]nc3-c3ccccn3)ccn2)c1 [GW680338] | 71% | 0% | 0% | 9% | 38% | 0% | 11% | 0% | 0% | 11% | 23% | 0% | 12% | 9% | 0% | 0% | 0% | 7% | 0% | 0% |
| O=C(O)COc1ncnc2cc(-c3ccc4[nH]ncc4c3)sc12 | 10% | 0% | 0% | 0% | 33% | 42% | 0% | 6% | 0% | 0% | 0% | 14% | 29% | 55% | 0% | 43% | 26% | 33% | 36% | 27% |
| COc1cccc(NC(=O)NC2CCN(c3ccnc(Nc4ccc(F)cc4)n3)C2)c1 (centres unmarked) [GSK1379721] | 0% | 0% | 0% | 2% | 42% | 59% | 80% | 26% | 9% | 23% | 9% | 41% | 26% | 52% | 0% | 13% | 0% | 9% | 10% | 7% |
| Cc1cccc(-c2nc(-c3ccc(S(C)(=O)=O)cc3)sc2-c2ccnc(NCCc3ccccc3)c2)c1 | 10% | 0% | 0% | 0% | 0% | 0% | 15% | 0% | 0% | 0% | 10% | 6% | 0% | 18% | 0% | 0% | 8% | 0% | 0% | 82% |
| CC(=O)Nc1nc2cnc(Nc3cc(NC(=O)c4cccc(CCC#N)c4)ccc3C)nc2s1 | 7% | 0% | 9% | 7% | 0% | 6% | 5% | 3% | 2% | 0% | 16% | 0% | 21% | 27% | 1% | 0% | 20% | 0% | 29% | 12% |
| Fc1cc(Cl)ccc1Nc1ccnc2cc(-c3ccc(CN4CCCCC4)o3)ccc12 [GW560116] | 10% | 0% | 2% | 0% | 4% | 19% | 12% | 0% | 0% | 8% | 0% | 23% | 27% | 18% | 0% | 0% | 0% | 0% | 6% | 22% |
| COC(=O)c1c(-c2ccccc2)c2cc(OC)ccc2c(=O)n1Cc1ccccc1 | 1% | 0% | 0% | 0% | 0% | 0% | 0% | 11% | 10% | 0% | 14% | 12% | 7% | 0% | 0% | 1% | 0% | 0% | 7% | 0% |
| COc1cc(Nc2nccc(N3CCC(NC(=O)Nc4cc(C)ccc4C)C3)n2)cc(OC)c1OC (centres unmarked) [GSK1379762] | 0% | 14% | 15% | 0% | 18% | 0% | 20% | 0% | 7% | 21% | 16% | 13% | 39% | 3% | 0% | 19% | 4% | 92.4% | 0% | 0% |
| Cn1ccc2ncnc(Oc3ccc(NC(=O)Nc4ccccc4)cc3)c21 | 3% | 0% | 0% | 0% | 4% | 0% | 15% | 0% | 0% | 0% | 0% | 1% | 0% | 0% | 0% | 0% | 0% | 3% | 97.8% | 0% |
| COC(=O)c1c(-c2ccccc2)c2cc(C(=O)O)ccc2c(=O)n1Cc1ccccc1 | 0% | 0% | 0% | 0% | 0% | 0% | 11% | 0% | 0% | 0% | 4% | 0% | 0% | 4% | 7% | 0% | 0% | 0% | 0% | 9% |
| Cc1ccc(NC(=O)Nc2cccc(Cl)c2)cc1-c1ccc(C(=O)Nc2ccncc2)cc1 [GSK1398468] | 0% | 0% | 12% | 64% | 0% | 0% | 6% | 0% | 0% | 8% | 0% | 0% | 0% | 26% | 0% | 11% | 0% | 5% | 16% | 0% |
| Cc1ccc(C(=O)Nc2ccc(Nc3ccnc4cc(-c5ccccn5)ccc34)cc2O)cc1.Cl [GW440146] | 0% | 45% | 95.3% | 0% | 7% | 0% | 34% | 57% | 34% | 13% | 0% | 5% | 28% | 19% | 0% | 0% | 0% | 3% | 13% | 0% |
| CCn1c(-c2ccccn2)nc2cnccc21 [SB-736398] | 0% | 7% | 9% | 0% | 0% | 59% | 52% | 0% | 5% | 12% | 0% | 10% | 21% | 45% | 0% | 8% | 0% | 0% | 0% | 4% |
| Cc1cc(N2Cc3ccccc3C2)nc(Nc2ccc(S(=O)(=O)N3CCOCC3)cc2)n1.Cl [GSK1669917] | 0% | 0% | 7% | 0% | 0% | 0% | 0% | 9% | 0% | 8% | 0% | 0% | 7% | 0% | 0% | 0% | 0% | 0% | 0% | 0% |
| CCn1c(-c2cccnc2O)nc2cnccc21 [SB-736715] | 0% | 8% | 0% | 0% | 0% | 3% | 0% | 0% | 0% | 0% | 0% | 0% | 0% | 0% | 0% | 0% | 0% | 0% | 0% | 0% |
| COc1ccccc1CNC(=O)c1cc(C(=O)c2ccccc2C)c[nH]1 [GSK364507] | 0% | 0% | 17% | 0% | 0% | 24% | 2% | 21% | 16% | 6% | 0% | 27% | 5% | 21% | 15% | 4% | 0% | 9% | 0% | 1% |
| NC(=O)c1nnc2ccccc2c1N | 3% | 0% | 0% | 5% | 74% | 20% | 10% | 24% | 5% | 11% | 12% | 4% | 44% | 38% | 2% | 24% | 0% | 29% | 16% | 20% |
| CS(=O)(=O)c1ccc(-c2c(-c3ncn[nH]3)sc(N3CCOCC3)c2C#N)cc1 | 20% | 55% | 17% | 0% | 13% | 0% | 0% | 0% | 29% | 5% | 21% | 0% | 0% | 0% | 0% | 3% | 36% | 7% | 8% | 86% |
| Cl.NC(=O)c1cccc(Nc2nccc(Nc3ccc(Oc4cccc(Cl)c4)c(Cl)c3)n2)c1 [GW659008] | 2% | 77% | 29% | 4% | 0% | 0% | 0% | 13% | 0% | 4% | 29% | 0% | 39% | 18% | 10% | 6% | 0% | 0% | 0% | 9% |
